# Assay results as given in ChEMBL document CHEMBL2218924, “A broad activity screen in support of a chemogenomic map for kinase signalling research and drug discovery” (Biochem J, 2013).
# Legend:
# [1] = target: T1, Ephrin type-A receptor 3 (Homo sapiens) (UniProt P29320); conditions: at 10 µM
# T1 sequence (whole entry): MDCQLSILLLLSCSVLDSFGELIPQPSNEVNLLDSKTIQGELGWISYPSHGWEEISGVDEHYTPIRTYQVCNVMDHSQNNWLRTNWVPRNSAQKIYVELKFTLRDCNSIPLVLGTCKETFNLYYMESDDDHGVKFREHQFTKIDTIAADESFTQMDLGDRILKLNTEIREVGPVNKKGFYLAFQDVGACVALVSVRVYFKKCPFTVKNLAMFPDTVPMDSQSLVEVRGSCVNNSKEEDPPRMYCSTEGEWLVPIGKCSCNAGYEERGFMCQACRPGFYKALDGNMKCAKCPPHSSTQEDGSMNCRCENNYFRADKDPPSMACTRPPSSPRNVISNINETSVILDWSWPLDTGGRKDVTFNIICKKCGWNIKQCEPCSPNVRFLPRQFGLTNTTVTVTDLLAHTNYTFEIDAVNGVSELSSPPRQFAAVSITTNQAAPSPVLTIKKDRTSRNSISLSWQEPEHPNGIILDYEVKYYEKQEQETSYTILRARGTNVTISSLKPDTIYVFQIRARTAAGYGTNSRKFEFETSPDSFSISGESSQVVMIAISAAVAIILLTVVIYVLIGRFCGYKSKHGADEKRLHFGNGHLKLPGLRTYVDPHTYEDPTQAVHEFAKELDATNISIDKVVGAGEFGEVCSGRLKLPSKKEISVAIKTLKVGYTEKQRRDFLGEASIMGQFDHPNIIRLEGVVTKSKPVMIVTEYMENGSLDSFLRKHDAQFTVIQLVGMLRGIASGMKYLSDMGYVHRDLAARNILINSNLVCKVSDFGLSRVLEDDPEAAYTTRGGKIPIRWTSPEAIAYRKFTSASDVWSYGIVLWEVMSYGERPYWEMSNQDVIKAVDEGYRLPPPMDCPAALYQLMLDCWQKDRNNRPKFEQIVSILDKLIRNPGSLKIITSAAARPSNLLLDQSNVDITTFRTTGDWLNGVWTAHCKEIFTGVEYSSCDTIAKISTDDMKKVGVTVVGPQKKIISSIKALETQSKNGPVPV
# [2] = target: Ephrin type-A receptor 4 (Homo sapiens) (UniProt P54764); conditions: at 1 µM
# [3] = target: Ephrin type-A receptor 4 (Homo sapiens) (UniProt P54764); conditions: at 10 µM
# [4] = target: Ephrin type-A receptor 5 (Homo sapiens) (UniProt P54756); conditions: at 1 µM
# [5] = target: Ephrin type-A receptor 5 (Homo sapiens) (UniProt P54756); conditions: at 10 µM
# [6] = target: Ephrin type-A receptor 7 (Homo sapiens) (UniProt Q15375); conditions: at 1 µM
# [7] = target: Ephrin type-A receptor 7 (Homo sapiens) (UniProt Q15375); conditions: at 10 µM
# [8] = target: T2, Ephrin type-A receptor 8 (Homo sapiens) (UniProt P29322); conditions: at 1 µM
# T2 sequence (whole entry): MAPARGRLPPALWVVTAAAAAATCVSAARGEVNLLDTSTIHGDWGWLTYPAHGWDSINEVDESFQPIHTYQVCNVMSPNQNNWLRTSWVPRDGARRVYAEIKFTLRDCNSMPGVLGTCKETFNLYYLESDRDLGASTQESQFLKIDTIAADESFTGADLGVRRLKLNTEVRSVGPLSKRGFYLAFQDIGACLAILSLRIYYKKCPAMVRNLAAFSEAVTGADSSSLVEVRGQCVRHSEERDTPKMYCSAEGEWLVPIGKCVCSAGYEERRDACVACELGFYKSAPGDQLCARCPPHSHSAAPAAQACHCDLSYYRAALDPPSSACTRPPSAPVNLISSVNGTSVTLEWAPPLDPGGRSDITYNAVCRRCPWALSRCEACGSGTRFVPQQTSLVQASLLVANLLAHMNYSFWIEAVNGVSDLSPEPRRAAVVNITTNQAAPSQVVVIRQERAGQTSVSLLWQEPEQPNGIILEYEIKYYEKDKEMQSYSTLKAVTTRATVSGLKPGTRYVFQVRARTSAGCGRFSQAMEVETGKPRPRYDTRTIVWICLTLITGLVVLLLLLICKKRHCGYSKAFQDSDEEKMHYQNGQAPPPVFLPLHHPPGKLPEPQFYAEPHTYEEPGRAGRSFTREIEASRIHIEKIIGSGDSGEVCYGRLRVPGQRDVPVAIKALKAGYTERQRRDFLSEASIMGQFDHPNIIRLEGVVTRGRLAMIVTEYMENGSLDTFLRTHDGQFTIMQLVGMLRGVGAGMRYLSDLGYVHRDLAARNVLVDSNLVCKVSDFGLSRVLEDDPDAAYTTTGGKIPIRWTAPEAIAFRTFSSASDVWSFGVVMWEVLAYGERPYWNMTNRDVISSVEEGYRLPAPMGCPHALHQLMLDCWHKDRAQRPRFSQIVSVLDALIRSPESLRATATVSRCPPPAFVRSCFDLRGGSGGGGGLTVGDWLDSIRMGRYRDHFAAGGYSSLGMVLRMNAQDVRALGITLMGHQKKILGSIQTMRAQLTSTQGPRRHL
# [9] = target: T2, Ephrin type-A receptor 8 (Homo sapiens); conditions: at 10 µM
# [10] = target: T3, Ephrin type-B receptor 1 (Homo sapiens) (UniProt P54762); conditions: at 1 µM
# T3 sequence (whole entry): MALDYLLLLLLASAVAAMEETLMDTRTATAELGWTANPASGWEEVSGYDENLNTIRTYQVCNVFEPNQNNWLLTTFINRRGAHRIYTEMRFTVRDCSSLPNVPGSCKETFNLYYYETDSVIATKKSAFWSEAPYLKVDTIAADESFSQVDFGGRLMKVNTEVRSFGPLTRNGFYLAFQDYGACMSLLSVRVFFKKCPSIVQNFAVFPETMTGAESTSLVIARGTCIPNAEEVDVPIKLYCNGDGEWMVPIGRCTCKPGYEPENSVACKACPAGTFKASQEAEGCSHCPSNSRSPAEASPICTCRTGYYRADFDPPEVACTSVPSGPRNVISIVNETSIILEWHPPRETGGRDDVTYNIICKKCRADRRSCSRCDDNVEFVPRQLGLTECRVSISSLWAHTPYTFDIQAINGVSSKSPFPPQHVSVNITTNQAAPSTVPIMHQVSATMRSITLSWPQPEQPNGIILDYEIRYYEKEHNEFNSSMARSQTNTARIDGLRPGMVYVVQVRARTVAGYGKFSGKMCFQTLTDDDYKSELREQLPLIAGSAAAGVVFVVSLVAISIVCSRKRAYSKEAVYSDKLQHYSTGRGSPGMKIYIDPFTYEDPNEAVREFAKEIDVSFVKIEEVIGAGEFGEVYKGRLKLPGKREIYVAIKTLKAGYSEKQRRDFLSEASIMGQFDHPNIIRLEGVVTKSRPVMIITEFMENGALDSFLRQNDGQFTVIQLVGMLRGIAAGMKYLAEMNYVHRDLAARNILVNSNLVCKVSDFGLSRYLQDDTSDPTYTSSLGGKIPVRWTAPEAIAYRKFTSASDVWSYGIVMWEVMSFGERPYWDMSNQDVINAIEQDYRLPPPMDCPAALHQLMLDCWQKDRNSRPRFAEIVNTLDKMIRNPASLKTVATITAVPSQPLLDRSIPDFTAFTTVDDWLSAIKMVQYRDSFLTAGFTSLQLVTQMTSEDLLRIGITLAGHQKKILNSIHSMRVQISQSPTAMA
# Chain of Ephrin type-A receptor 4 (Homo sapiens) (P54764 whole entry): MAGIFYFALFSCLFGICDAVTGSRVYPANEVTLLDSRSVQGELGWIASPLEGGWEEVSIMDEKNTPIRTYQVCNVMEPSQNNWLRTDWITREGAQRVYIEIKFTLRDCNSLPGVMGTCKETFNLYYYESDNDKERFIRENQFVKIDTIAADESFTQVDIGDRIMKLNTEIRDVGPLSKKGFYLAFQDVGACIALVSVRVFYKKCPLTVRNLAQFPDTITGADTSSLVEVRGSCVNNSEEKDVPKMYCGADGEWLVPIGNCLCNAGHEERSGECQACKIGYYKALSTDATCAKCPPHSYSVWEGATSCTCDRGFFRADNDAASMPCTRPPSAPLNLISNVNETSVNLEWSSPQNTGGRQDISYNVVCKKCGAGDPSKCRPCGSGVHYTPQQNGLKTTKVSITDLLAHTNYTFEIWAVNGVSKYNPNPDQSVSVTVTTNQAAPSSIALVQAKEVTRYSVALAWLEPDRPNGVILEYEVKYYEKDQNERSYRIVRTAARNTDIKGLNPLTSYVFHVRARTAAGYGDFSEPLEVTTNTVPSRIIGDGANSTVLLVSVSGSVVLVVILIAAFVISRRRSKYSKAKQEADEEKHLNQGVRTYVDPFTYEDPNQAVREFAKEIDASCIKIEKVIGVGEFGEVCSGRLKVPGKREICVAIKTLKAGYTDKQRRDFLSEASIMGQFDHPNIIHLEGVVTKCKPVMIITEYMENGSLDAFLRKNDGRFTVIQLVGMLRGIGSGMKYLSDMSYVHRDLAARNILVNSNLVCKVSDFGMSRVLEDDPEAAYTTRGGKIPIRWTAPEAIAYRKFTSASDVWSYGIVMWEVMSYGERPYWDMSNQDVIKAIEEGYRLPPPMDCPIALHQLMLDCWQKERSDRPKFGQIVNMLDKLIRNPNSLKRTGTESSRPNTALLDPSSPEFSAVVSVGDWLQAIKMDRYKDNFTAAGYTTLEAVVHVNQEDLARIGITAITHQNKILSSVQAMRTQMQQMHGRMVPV
# Chain of Ephrin type-A receptor 5 (Homo sapiens) (P54756 whole entry): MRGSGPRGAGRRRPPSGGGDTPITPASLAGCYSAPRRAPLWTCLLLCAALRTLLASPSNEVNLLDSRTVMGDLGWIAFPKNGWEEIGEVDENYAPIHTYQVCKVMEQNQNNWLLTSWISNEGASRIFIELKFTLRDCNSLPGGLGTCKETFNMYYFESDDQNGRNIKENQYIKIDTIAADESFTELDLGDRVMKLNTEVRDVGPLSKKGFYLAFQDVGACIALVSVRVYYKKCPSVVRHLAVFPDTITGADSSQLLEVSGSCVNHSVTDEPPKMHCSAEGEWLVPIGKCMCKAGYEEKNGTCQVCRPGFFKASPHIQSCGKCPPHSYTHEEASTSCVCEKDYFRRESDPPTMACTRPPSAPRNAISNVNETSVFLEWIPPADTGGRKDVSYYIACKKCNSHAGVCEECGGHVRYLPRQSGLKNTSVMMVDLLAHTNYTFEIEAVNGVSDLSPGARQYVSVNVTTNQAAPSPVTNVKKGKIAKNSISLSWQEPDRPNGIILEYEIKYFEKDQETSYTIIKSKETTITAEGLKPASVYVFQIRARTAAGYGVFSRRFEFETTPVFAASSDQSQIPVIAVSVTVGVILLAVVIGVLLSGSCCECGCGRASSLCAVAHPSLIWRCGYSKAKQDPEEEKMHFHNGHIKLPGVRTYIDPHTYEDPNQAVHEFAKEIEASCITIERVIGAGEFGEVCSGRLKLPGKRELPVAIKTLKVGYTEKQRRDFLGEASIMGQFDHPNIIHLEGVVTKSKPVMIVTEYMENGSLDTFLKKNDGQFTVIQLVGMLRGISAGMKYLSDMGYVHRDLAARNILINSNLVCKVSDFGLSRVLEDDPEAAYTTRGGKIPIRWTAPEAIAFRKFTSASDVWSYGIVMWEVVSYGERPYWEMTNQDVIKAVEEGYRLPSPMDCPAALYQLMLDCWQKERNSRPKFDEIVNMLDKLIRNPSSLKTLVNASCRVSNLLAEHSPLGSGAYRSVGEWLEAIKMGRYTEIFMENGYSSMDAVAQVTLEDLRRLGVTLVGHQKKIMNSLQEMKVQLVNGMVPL
# Chain of Ephrin type-A receptor 7 (Homo sapiens) (Q15375 28-998 limits assumed): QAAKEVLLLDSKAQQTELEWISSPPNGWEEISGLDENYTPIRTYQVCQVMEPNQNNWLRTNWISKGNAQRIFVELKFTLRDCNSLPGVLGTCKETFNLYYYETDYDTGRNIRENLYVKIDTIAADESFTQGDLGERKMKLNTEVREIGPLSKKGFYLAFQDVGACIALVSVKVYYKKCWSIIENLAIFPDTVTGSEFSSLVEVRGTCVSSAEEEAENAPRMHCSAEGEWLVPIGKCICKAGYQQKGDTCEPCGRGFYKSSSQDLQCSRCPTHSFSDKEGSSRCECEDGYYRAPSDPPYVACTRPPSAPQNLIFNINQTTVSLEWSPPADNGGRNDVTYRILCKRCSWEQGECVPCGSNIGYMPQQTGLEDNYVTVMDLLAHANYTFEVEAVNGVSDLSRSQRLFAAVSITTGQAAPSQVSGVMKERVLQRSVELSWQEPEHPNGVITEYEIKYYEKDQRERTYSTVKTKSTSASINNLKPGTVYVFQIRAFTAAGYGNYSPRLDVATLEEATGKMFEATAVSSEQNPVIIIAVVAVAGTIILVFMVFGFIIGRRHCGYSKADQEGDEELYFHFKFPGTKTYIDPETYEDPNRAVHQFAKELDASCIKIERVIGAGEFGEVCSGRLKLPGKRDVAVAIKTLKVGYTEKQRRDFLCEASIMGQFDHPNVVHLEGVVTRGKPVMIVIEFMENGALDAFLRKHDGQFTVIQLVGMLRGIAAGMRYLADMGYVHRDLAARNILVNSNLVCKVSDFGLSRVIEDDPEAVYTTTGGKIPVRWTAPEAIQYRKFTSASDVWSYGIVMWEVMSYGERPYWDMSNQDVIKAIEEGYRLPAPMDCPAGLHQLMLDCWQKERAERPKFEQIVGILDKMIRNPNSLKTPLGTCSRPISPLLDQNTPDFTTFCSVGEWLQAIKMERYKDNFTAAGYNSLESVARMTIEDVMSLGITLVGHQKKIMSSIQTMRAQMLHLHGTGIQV
compound,measurement,setting,value
NC(=O)Nc1sc(-c2ccc(F)cc2)cc1C(N)=O,residual activity,[1],33%
same,residual activity,[2],93%
same,residual activity,[3],43%
same,residual activity,[4],90%
same,residual activity,[5],28%
same,residual activity,[6],74%
same,residual activity,[7],25%
same,residual activity,[8],84%
same,residual activity,[9],54%
same,residual activity,[10],11%
